Source: PubChem BioAssay (The Scripps Research Institute Molecular Screening Center)
The list is not random: actives were taken first. Their share in the collection is about 3.1%.
PAFAH1B3 inh: blocks human PAF acetylhydrolase 1B catalytic subunit 3; inhibition, % at 3.39 µM; Q15102; actives 0.28% (n = 340,000); recombinant PAFAH1B3, FP-rhodamine probe, fluorescence polarization;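 active means inhibition above the screen-wide average of all tested compounds plus 3 SD, cut at about 25% in these data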;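 further: 0% = enzyme with DMSO only and 100% = wells lacking PAFAH1B3 protein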
Target sequence (Q15102 whole entry, looked up): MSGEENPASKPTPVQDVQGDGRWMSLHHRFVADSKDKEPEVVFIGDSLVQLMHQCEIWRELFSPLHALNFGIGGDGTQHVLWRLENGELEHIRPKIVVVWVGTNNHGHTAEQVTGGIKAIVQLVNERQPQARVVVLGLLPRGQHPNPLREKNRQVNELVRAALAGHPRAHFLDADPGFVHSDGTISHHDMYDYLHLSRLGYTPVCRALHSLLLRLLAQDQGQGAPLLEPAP
eLon inh: inhibits E. coli Lon protease | AID 602123 | P0A9M0 | inhibition, % at 7.94 µM | purified E. coli Lon protease, fluorescence polarization | actives 0.42% (n = 360,000); in the data active means inhibition above about 13%, passing the limit was not always enough;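 further: 0% = enzyme with probe and DMSO and 100% = no enzyme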
pPAFAH FP inh: inhibitors of human plasma PAF acetylhydrolase (pPAFAH); Q13093; recombinant pPAFAH, FP-rhodamine probe fluorescence polarization; AID 463082; actives 1.5% (n = 330,000); inhibition, % at 3.39 µM;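 active means inhibition above the mean inhibition across the screen plus 3 SD, cut at about 25% in these data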;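 further: inhibitors block binding of the rhodamine activity-based probe so polarization drops; 0% = enzyme with DMSO and 100% = wells lacking pPAFAH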
PAFAH1B2 FP inh: blocks human PAF acetylhydrolase 1b catalytic subunit 2; AID 492953; recombinant PAFAH1B2, FP-rhodamine activity probe, fluorescence polarization; actives 1.2% (n = 340,000); inhibition, % at 3.39 µM; P68402;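 active means inhibition above the mean of all tested compounds plus 3 SD, cut at about 24% in these data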;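 further: 0% = enzyme with DMSO and 100% = wells lacking PAFAH1B2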
Target sequence (P68402 whole entry, looked up): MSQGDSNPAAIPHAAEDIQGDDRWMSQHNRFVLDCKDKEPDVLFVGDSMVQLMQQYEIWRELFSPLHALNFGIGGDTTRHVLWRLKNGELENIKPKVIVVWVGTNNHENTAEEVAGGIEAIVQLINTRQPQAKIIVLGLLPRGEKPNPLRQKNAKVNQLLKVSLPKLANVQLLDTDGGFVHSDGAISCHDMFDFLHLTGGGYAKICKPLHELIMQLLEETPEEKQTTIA
PAFAH2 FP inh: inhibitors of human PAFAH2 | Q99487 | recombinant PAFAH2, FP-rhodamine activity probe, fluorescence polarization | inhibition, % at 3.39 µM | actives 0.99% (n = 340,000);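 active means inhibition above the mean over all tested compounds plus 3 SD, cut at about 30% in these data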;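 further: inhibitors block probe labeling of enzyme so polarization drops; 0% = enzyme with DMSO and 100% = wells lacking PAFAH2 protein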
Rin1-Abl PPI inh: blocks binding of human Rin1 to Abl. P00519+Q13671. TR-FRET Rin1/Abl binding, biochemical. inhibition, % at 7.35 µM. actives 0.4% (n = 360,000). AID 588664; in the data active means inhibition above about 5%, passing the limit was not always enough
PAFAH2 FP conf: confirmation of human PAFAH2 inhibitors; shares compounds with PAFAH2 FP inh; recombinant PAFAH2, FP-rhodamine activity probe, fluorescence polarization; inhibition, % at 3.39 µM; actives 65% (n = 2,300);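 active means mean inhibition over three repeats above a set limit taken from the earlier primary screen, cut at about 30% in these data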;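 further: inhibitor blocks binding of rhodamine activity probe so polarization falls; 0% = enzyme with DMSO and 100% = wells lacking PAFAH2 protein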
The depositor's hits bear a star; x = no result shown.

SMILES	PAFAH1B3 inh	eLon inh	pPAFAH FP inh	PAFAH1B2 FP inh	PAFAH2 FP inh	Rin1-Abl PPI inh	PAFAH2 FP conf
O=C(Nc1cc(S(=O)(=O)N2CCOCC2)ccc1O)c1ccco1	3	0	5	4	57*	-2	44*
COc1ccc(Br)cc1C1=CC(=O)C[C@H](c2ccc(F)cc2)C1	x	4	x	x	x	-2	x
CC(=O)Nc1ccc(CC(=O)NCCC(c2ccccc2)c2ccccc2)cc1	4	1	2	7	-4	3	x
C[C@@H]1CN([C@@H](C)CO)S(=O)(=O)c2ccc(Br)cc2O[C@H]1CN(C)C(=O)c1ccncc1	x	-9	x	x	x	-1	x
Cn1cccc1C(=O)OCC(=O)Nc1ccc2c(c1)OCCO2	7	-6	0	4	49*	2	33*
O=C(COC(=O)c1ccc(O)cc1)NCCC1=CCCCC1	6	-4	13	3	57*	-2	50*
C[C@@H]1CN([C@@H](C)CO)C(=O)CCCn2nncc2CO[C@H]1CN(C)Cc1ccc2c(c1)OCCO2	x	-10	x	x	x	3	x
CSc1ccc(S(=O)(=O)N2CCC(C(=O)NCCN3CCOCC3)CC2)cc1	6	15	-1	-2	-16	1	x
O=C(CN1C(=O)C2C3C=CC(C3)C2C1=O)OCC(=O)c1ccccc1 (configuration not stated)	-5	-8	1	1	1	-1	x
CCCCNC(=O)C1(C)CCCCCN1Cc1cc2ccccc2o1 (configuration not stated)	x	-8	x	x	x	3	x
Cc1cccc(-c2cnc(C(O)c3ccc(Cl)cc3C)[nH]2)c1 (configuration not stated)	x	1	x	x	x	2	x
Cc1cccc(C(=O)OCC(=O)NC(C)CCc2ccccc2)c1 (configuration not stated)	3	7	7	0	46*	-2	31*
O=C(COC(=O)c1ccc2c(c1)OCO2)Nc1ccccc1F	7	4	6	2	54*	3	49*
O=C(COC(=O)c1ccccc1)Nc1ccc(Cl)cn1	7	-1	2	0	46*	-5	49*
CCCCNc1ccc2c(c1)C1CC2CCN1C(=O)OCc1ccccc1 (configuration not stated)	4	-9	x	5	6	-3	x
O=C(COC(=O)c1n[nH]c2ccccc12)Nc1cccc(S(=O)(=O)N2CCOCC2)c1	10	4	x	-2	50*	1	32*
O=C(COC(=O)c1ccc2ncsc2c1)Nc1ccc(OC(F)(F)F)cc1	-1	0	-10	0	73*	2	70*
COc1cc(OC)c(N(C)S(=O)(=O)c2cccc(C(=O)OCC(=O)c3c[nH]c4ccccc34)c2)cc1Cl	-67	-1	-21	-32	-43	-3	x
COc1ccc(C(=O)OCC(=O)Nc2ccc(Cl)cn2)cc1	1	4	6	3	56*	4	54*
Cc1ccc(S(=O)(=O)N2CCCCC2)cc1NC(=O)COC(=O)c1ccc(O)cc1	6	-2	15	8	60*	2	67*
COC1=CC(=O)c2nc(Cl)ccc2C1=O	x	10	x	x	x	13	x
COc1cc(NC(=O)c2cccs2)c(C(=O)OCC(=O)NCc2ccco2)cc1OC	-2	-1	4	2	11	-1	x
O=C(NCCCn1ccnc1)/C(=C\c1ccccc1Cl)NC(=O)c1ccccc1	-7	3	-4	-1	-2	1	x
CC(=O)Nc1cccc(C(=O)OCC(=O)NC2CCCCCCC2)c1	9	-6	-16	-1	84*	2	84*
O=C(OCC(=O)N1CCCc2ccccc21)c1cc(S(=O)(=O)N2CCOCC2)ccc1O	-3	-12	6	5	73*	4	63*
SMILES	PAFAH1B3 inh	eLon inh	pPAFAH FP inh	PAFAH1B2 FP inh	PAFAH2 FP inh	Rin1-Abl PPI inh	PAFAH2 FP conf
COc1ccc(C2CC(c3cccc(F)c3)=NN2c2ccc(S(N)(=O)=O)cc2)cc1 (configuration not stated)	10	-6	15	2	-4	1	x
COC(=O)N1CCCCC1c1cc(C(=O)Nc2ccc(OC)cc2C)no1 (configuration not stated)	x	-18	x	x	x	-1	x
CC1CN(C(=S)Nc2cccc(Cl)c2Cl)CC(C)O1 (configuration not stated)	8	6	1	0	-6	-1	x
O=C(COC(=O)c1cccc(S(=O)(=O)N2CCOCC2)c1)Nc1ccc2c(c1)OCO2	6	-6	12	2	66*	-2	38*
O=C(Nc1ccn(CCCNC2CCN(Cc3ccccc3)CC2)c(=O)n1)OCc1ccccc1	x	-4	x	x	x	-1	x
CCOc1ncccc1C(=O)OCC(=O)Nc1ccc(Cl)cn1	6	-1	24	3	46*	1	29
